# According to PubChem BioAssay AID602250 (The Scripps Research Institute Molecular Screening Center, 2012):
# Screen size: about 360,000 compounds; about 2,200 (0.61%) were called active. This is one part of a sample in which actives are shown more often than they occur.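 The calls were made as follows: active = inhibition above a per-plate cutoff, the plate's mean sample inhibition plus 3 SD (cut at about 24% in these data); inactive = the rest.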
# Experiment: calcium signal blockers in parental CHO-K1 cells – cell-based, Fluo-8 calcium fluorescence, full deck, 1536-well, counter-screen for M1 antagonist project, primary screen (AID 602250);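 also: 0% = DMSO plus EC80 ATP and 100% = DMSO alone without ATP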
# Details: ATP-induced calcium, Fluo-8 fluorescence, at 3 µM, active compounds read high
row,Structure (SMILES),inhibition
1,CC(C)(C)C(=O)Nc1ccc(C(=O)N/N=C/c2ccccc2OC(=O)c2ccc(Cl)cc2Cl)cc1,13.2% (inactive)
2,O=C(Nc1ccc(Cl)cc1)c1csc([C@@H]2O[C@H](CO)[C@H](O)[C@H](O)[C@H]2O)n1,-8.36% (inactive)
3,Cc1ccsc1C(=O)NCCc1ccco1,-8.62% (inactive)
4,C=CCNC(=S)N1CCN(CCN=Cc2c(C)[nH]n(-c3ccc([N+](=O)[O-])cc3)c2=O)CC1,13.7% (inactive)
5,CCN1C(=O)C(C(=O)NC(C)c2ccccc2)C2CC1(C)Oc1ccccc12 (stereo not given),-9.9% (inactive)
6,COc1ccc(CNC(=O)COC(=O)C(CCSC)N2C(=O)c3ccccc3C2=O)cc1 (stereo not given),-6.61% (inactive)
7,CCCN(CCc1ccccc1)C1CCc2c(O)cccc2C1 (stereo not given),27.5% (active)
8,COc1cc(OC)cc(C(=O)NC(=S)N2CCN(c3ccc(C(F)(F)F)cc3[N+](=O)[O-])CC2)c1,5.86% (inactive)
9,O=C(NCCCN1CCOCC1)c1cc(-c2ccc(Cl)cc2)on1,-8.77% (inactive)
10,Cc1ccccc1C(=O)NCCN=C1NS(=O)(=O)c2ccccc21,27.1% (active)
11,Cc1cc(NCc2ccco2)n2c(nc3ccccc32)c1C#N,-0.52% (inactive)
12,COc1ccc(N2CCN(C(=O)CNC(=O)c3ccc(C(C)(C)C)cc3)CC2)cc1,9.5% (inactive)
13,COc1ccc(-c2nn(C)c(=O)c3ccccc23)cc1CNC(=O)C1CCCCC1,3.7% (inactive)
14,CC(=O)c1c(C)[nH]c(C(=O)COC(=O)CCOc2ccc(C)cc2)c1C,4.03% (inactive)
15,O=c1[nH]c(=O)n(Cc2ccco2)c2c1C(C(F)(F)F)(C(F)(F)F)N=C(c1ccco1)N2,30.1% (active)
16,CCN1N=C(c2ccccc2)CCC1=O,-1.49% (inactive)
17,Cn1c(=O)[nH]c(=O)c2c1nc(N(CCO)Cc1ccccc1)n2Cc1ccccc1Cl,-11.1% (inactive)
18,Cc1nn(Cc2ccc(Cl)c(Cl)c2)c(C)c1NC(=O)c1cc(C2CC2)on1,-3.24% (inactive)
19,Cc1cccc(C)c1Nc1nnc(SCC(=O)NCCCN2CCCC2=O)s1,-7.35% (inactive)
20,COc1cccc(CNC(=O)CCC2CCCN(C(=O)c3cc(C)[nH]n3)C2)c1 (stereo not given),-15.8% (inactive)
21,O=C(c1ccc(C(F)(F)F)cc1)C1CCCN(C(=O)c2csnn2)C1 (stereo not given),-23.1% (inactive)
22,CN(Cc1ccc(F)cc1)C(=O)COc1ccc2ccccc2c1,-15.2% (inactive)
23,CCOC(=O)C(Cc1ccc(N)cc1)N1C(=O)c2ccccc2C1=O (stereo not given),25.2% (active)
24,NC(=O)c1ncn([C@@H]2O[C@H](CN=C3NS(=O)(=O)c4ccccc43)[C@@H](O)[C@H]2O)n1,-7.18% (inactive)
25,COc1ccc(S(=O)(=O)N2CCCCC2)cc1NC(=O)COc1ccccc1,-8.54% (inactive)
